Structures are written as SMILES. Inconclusive results are not listed. The source made the active and inactive calls. Unless noted, the rule behind the calls is not given here.

A short description of assay [1]: qHTS profiling of the MIPE4 collection as inhibitors of Plasmodium falciparum (3D7) proliferation (AID 743344).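 Note: scaled between DMSO vehicle wells and 0.29 µM artemisinin as full inhibition.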 Conditions: P. falciparum 3D7 in erythrocytes, SYBR Green DNA fluorescence, 72 h; at 28.5 µM unless noted. In outline:
(§1)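 Parasite DNA was quantified by SYBR Green I fluorescence (ex 485, em 535 nm) after overnight lysis in saponin/Triton buffer at room temperature. Cultures at 0.3% parasitemia and 2.5% hematocrit were first exposed to compound for 72 h at 37 C; signals were normalised to artemisinin (0.29 uM) and vehicle wells.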
Background: qHTS replaces the single test concentration by a dilution series.

Assay [2] is described as follows: qHTS profiling of the MIPE4 collection as inhibitors of Plasmodium falciparum (DD2) proliferation (AID 743345). The conditions noted are these: P. falciparum Dd2 in erythrocytes, SYBR Green DNA, 72 h; at 28.5 µM unless noted. In a few lines:
as §1

The nature of assay [3]: qHTS profiling of the MIPE4 collection as inhibitors of Plasmodium falciparum (DD2) proliferation (Rep 2) (AID 743346). Conditions: P. falciparum Dd2 in erythrocytes, SYBR Green DNA, 72 h; at 28.5 µM unless noted. In a few lines: as §1
Assay [4] is described as follows: qHTS profiling of the MIPE4 collection as inhibitors of Plasmodium falciparum (HB3) proliferation (AID 743347).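 Note: plate controls were DMSO vehicle wells for no effect and artemisinin wells for full effect.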 Conditions: P. falciparum HB3 in erythrocytes, SYBR Green DNA, 72 h; at 28.5 µM unless noted. In outline:
as §1

The nature of assay [5]: High-throughput drug toxicity screening in the BPDCN cell line Gen2.2 (AID 1224824).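 Note: cells exposed to compounds for 48 h before reading.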 Conditions: Gen2.2 BPDCN cells; at 45.8 µM (top of the series) unless noted. In outline: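 CellTiter-Glo luminescence read after 48 h compound exposure at 37 C defines viability; percent activity set with DMSO as 100% and bortezomib (9.2 uM final) as 0%. 500 exponentially growing cells per well, RPMI plus 10% FBS.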

Assay [6] is described as follows: High-throughput drug toxicity screening in the BPDCN cell line Cal-1 (AID 1224825). Conditions: Cal-1 BPDCN cell viability, qHTS; at 45.8 µM (top of the series) unless noted. In a few lines: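 CellTiter-Glo luminescence after 48 h compound exposure; percent activity scaled with DMSO as 100% and bortezomib (9.2 uM final) as 0%. Cal-1 cells seeded at 500/well in RPMI, 10% FBS, no phenol red.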

The nature of assay [7]: qHTS assay for measurement of the activity of small molecule inhibitors on Zika virus induced Caspase-3 activity in human iPSC derived neural progenitor cells (hNPCs) (AID 1224857; active = well fitted inhibition curve with a large enough effect; note: nearly all actives have a fitted effect of over 65% in size; note: potency is the fitted concentration of half-maximal effect). In outline:
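In medium with heparin 2 ug/ml and cyclopamine 2 uM, hNPCs (350 cells/well) received compound for one hour and then Zika virus at 2 FFU/cell; caspase activity was measured by Caspase-Glo 3/7 luminescence 6 h post-infection.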

Assay [8] is described as follows: qHTS assay for measurement of the activity of small molecule inhibitors on Zika virus induced Caspase-3 activity in human astrocytoma cells (AID 1224859; active = well fitted inhibition curve with a large enough effect;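 note: plate controls were ZIKV-infected untreated cells for no effect and uninfected cells for full effect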). In a few lines: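 A cell-based luminescent caspase-3/7 assay used SNB-19 cells infected with ZIKV (2 FFU/cell) for 6 h following 1 h compound pretreatment.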
A short description of assay [9]: qHTS Screen of the MIPE 4.0 Collection Against Ewings Sarcoma (RDES) (AID 1259252; active = well fitted inhibition curve with a large enough effect; note: potency is the fitted concentration of half-maximal effect; nearly all actives have a fitted effect of over 35% in size). In outline: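 Dose series incubated 48 h with cells in RPMI plus 5% FBS, glutamine and penicillin/streptomycin; cell viability then quantified via CellTiter-Glo.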

As to `COC[C@@H](c1ccc(C(F)(F)F)cc1)N1CCN(C2(C)CCN(C(=O)c3c(C)ncnc3C)CC2)C[C@H]1C`, in assay [1], the parasite growth, % of DMSO control was determined as 31.8%. For the same compound, in [2], the parasite growth remaining, % of DMSO control (lower = more inhibition) worked out at 84.7%. The parasite growth, % of control (lower = inhibition) in [3] amounted to 21.5%. Moreover, the growth, % of control in [4] came to 28.5%. In [5], the cell viability, % of control (lower = more cytotoxic) was determined as 7.13%. Further, the viability (% of control) in assay [6] is 6.85%. In addition, the Potency result in [7] and in assay [8] was “inactive” throughout.

Regarding `CN(C)CCC=C1c2ccccc2COc2ccc(CC(=O)O)cc21`, in assay [1], the parasite growth, % of DMSO control stood at 91.3%. Also, in assay [2], the parasite growth remaining, % of DMSO control (lower = more inhibition) worked out at 91.8%. Further, the parasite growth, % of control (lower = inhibition) in [3] came to 121%. For the same compound, in assay [4], the growth, % of control was found to be 99.1%. Further, the cell viability, % of control (lower = more cytotoxic) in assay [5] was determined as 162%. In [6], the viability (% of control) worked out at 98%. The Potency entry in [7] and in [8] was “inactive” in each case.

`Nc1ncnc2c1ncn2[C@@H]1O[C@H](CO)C[C@@H]1O` yielded a parasite growth, % of DMSO control in assay [1] of 43.4%. The compound further showed a parasite growth remaining, % of DMSO control (lower = more inhibition) in [2] of 56.1%. Besides, the parasite growth, % of control (lower = inhibition) in [3] turned out to be 57.5%. This compound came in with a growth, % of control in assay [4] of 79%. The cell viability, % of control (lower = more cytotoxic) in [5] came to 96.4%. The viability (% of control) in [6] came to 39.8%. For the same compound, the Potency entry in assay [7] and in [8] was “inactive” in each case.

In turn, `CNC1CCC(N(Cc2cccc(-c3ccncc3)c2)C(=O)c2sc3c(F)ccc(F)c3c2Cl)CC1` (configuration not stated) came in with a parasite growth, % of DMSO control in [1] of 4.87%. The same compound had a parasite growth remaining, % of DMSO control (lower = more inhibition) in assay [2] of 7.02%. Moreover, the parasite growth, % of control (lower = inhibition) in [3] amounted to 23.7%. In [4], the growth, % of control is 6.39%. Moreover, the cell viability, % of control (lower = more cytotoxic) in assay [5] worked out at 0.6%. The viability (% of control) in assay [6] is 0.705%. Also, the Potency result in assay [7] and in [8] was “inactive” each time.

For `O=C(O)c1c(Cl)c(Cl)c(Cl)c(Cl)c1-c1c2cc(I)c(=O)c(I)c-2oc2c(I)c(O)c(I)cc12`, the parasite growth, % of DMSO control in assay [1] is 83.8%. The compound further gave a parasite growth remaining, % of DMSO control (lower = more inhibition) in assay [2] of 97.1%. Further, the parasite growth, % of control (lower = inhibition) in assay [3] was 80.2%. For the same compound, the growth, % of control in assay [4] turned out to be 88.8%. The cell viability, % of control (lower = more cytotoxic) in assay [5] was 96.1%. For the same compound, the viability (% of control) in [6] came out at 55.1%. Also, the Potency entry in assay [7] and in assay [8] was “inactive” each time.

The compound `NC(=O)[C@@H](CCC(F)(F)F)N(Cc1ccc(-c2ncon2)cc1F)S(=O)(=O)c1ccc(Cl)cc1` displayed a parasite growth, % of DMSO control in assay [1] of 50.8%. This compound yielded a parasite growth remaining, % of DMSO control (lower = more inhibition) in assay [2] of 88.9%. Besides, the parasite growth, % of control (lower = inhibition) in assay [3] came out at 54.6%. For the same compound, the growth, % of control in assay [4] was found to be 73.5%. Besides, in assay [5], the cell viability, % of control (lower = more cytotoxic) was found to be 127%. In assay [6], the viability (% of control) was 93.2%. Further, the Potency entry in assay [7] and in assay [8] was “inactive” throughout.

On to `O=C1NC(=O)C(=Cc2ccc3nccnc3c2)S1`, for which, in [1], the parasite growth, % of DMSO control amounted to 56.7% [at 9.64 µM]. Besides, in [2], the parasite growth remaining, % of DMSO control (lower = more inhibition) was 92.6% [at 9.64 µM]. Also, the parasite growth, % of control (lower = inhibition) in assay [3] was 114% [at 9.64 µM]. For the same compound, the growth, % of control in assay [4] turned out to be 88.4% [at 9.64 µM]. For the same compound, the cell viability, % of control (lower = more cytotoxic) in assay [5] amounted to 31% [at 23.2 µM]. In assay [6], this compound had a viability (% of control) of 44.1% [at 23.2 µM]. For the same compound, the Potency in assay [7] and in assay [9] was 14.4 µM (active) each time.

Regarding `O=C(Nc1cccc(Br)c1)c1cccc(S(=O)(=O)N2CCCCCC2)c1`, in assay [1], the parasite growth, % of DMSO control was 55.6%. The compound also registered a parasite growth remaining, % of DMSO control (lower = more inhibition) in assay [2] of 51.8%. Further, the parasite growth, % of control (lower = inhibition) in assay [3] turned out to be 72.2%. The compound also showed a growth, % of control in assay [4] of 21.1%. In addition, the cell viability, % of control (lower = more cytotoxic) in assay [5] worked out at 296%. In assay [6], this compound came in with a viability (% of control) of 76%. Besides, the Potency entry in assay [7] and in [8] was “inactive” in each case.

`CC[C@H]1OC(=O)[C@H](C)C(=O)[C@H](C)[C@@H](O[C@H]2O[C@H](C)C[C@H](N(C)C)[C@@H]2O)[C@](C)(OC)C[C@@H](C)C(=O)[C@H](C)[C@H]2N(CCCCn3cnc(-c4cccnc4)c3)C(=O)O[C@]12C`: the parasite growth, % of DMSO control in assay [1] was found to be 5.78%. This compound also displayed a parasite growth remaining, % of DMSO control (lower = more inhibition) in [2] of 14.5%. Further, the parasite growth, % of control (lower = inhibition) in assay [3] came to 32.9%. In [4], the growth, % of control was found to be 9.46%. Besides, in [5], the cell viability, % of control (lower = more cytotoxic) was determined as 122%. Moreover, the viability (% of control) in assay [6] turned out to be 93.6%. Besides, the Potency result in assay [7] and in assay [8] was “inactive” in each case.

(Values after PubChem BioAssay (NCATS).)
